GDH-TPI inh = GDH-TPI coupling enzyme inhibitors, primary screen, artefact control for M. tuberculosis FBA inhibitor project, biochemical, absorbance, full deck | GDH-TPI coupled enzyme counterscreen, NADH absorbance | inhibition, % at 4.8 µM | 360,000 tested, 1.2% active | AID 588335, 2011; in the data active means inhibition above about 30%;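 further: 0% = DMSO wells and 100% = wells lacking the enzyme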
Mtb hypoxia inh = PubChem AID 1159583; fluorescence inhibition, % (no concentration beside the values); 300,000 tested, 0.1% active; M. tuberculosis hypoxia-regulated fluorescent reporter, fluorescence; in the data active means fluorescence inhibition mostly above about 23%, no sharp cut-off; inactive means mostly below about 17%
FadD28 FP inh = inhibitors of FadD28 bisubstrate probe binding, primary screen, biochemical, fluorescence polarization, single point | inhibition, % at 12.5 µM | 360,000 tested, 0.22% active | AID 588549, 2011; in the data active means inhibition above about 8.5%, passing the limit was not always enough
FBA Mtb inh = Mtb FBA enzyme inhibitors, primary screen, biochemical, fluorescence, strain H37Rv; Fructose-bisphosphate aldolase (Mycobacterium tuberculosis (strain ATCC 25618 / H37Rv)), …; 360,000 tested, 2.3% active; purified M. tuberculosis FBA, fluorescence read-out; AID 588726, 2011; inhibition, % at 1 µM; in the data active means inhibition above about 27%;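 further: 0% = vehicle and 100% = reference inhibitor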
Target sequence (P9WQA3 whole entry, looked up): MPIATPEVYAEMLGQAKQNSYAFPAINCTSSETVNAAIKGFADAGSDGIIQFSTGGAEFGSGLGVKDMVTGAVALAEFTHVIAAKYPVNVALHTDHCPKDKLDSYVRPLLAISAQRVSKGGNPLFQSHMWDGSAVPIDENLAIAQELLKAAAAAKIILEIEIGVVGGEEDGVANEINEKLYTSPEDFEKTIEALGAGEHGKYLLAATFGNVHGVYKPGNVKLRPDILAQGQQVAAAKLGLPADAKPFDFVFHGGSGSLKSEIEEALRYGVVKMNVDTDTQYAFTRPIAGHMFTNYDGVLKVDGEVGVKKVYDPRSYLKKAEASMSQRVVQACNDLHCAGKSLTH
Mtb BioA inh = M. tuberculosis BioA enzyme inhibitors, primary screen, biochemical, plate reader, single point, HTS; 7,8-diaminopelargonic acid synthase BioA (Mycobacterium tuberculosis); purified M. tuberculosis BioA enzyme; inhibition, % at 9.99 µM; 360,000 tested, 0.096% active; AID 602481, 2012; in the data active means inhibition above about 40%
* marks the source's active call; other numbers are inactive results; x = no result shown; + = active, no number. In the library only some 2.9% were active in any assay of this set; here they are far more common.

SMILES	GDH-TPI inh	Mtb hypoxia inh	FadD28 FP inh	FBA Mtb inh	Mtb BioA inh
CC(C)OCCCNC(=O)c1c(N)n(/N=C/c2cccs2)c2nc3ccccc3nc12	20.2	x	-0.4	8.7	-0.4
C[C@@H]1CN([C@H](C)CO)C(=O)Cc2cc(NS(=O)(=O)c3cccs3)ccc2O[C@H]1CN(C)C(=O)Nc1ccc(C(F)(F)F)cc1	x	x	x	x	-1.7
Cc1ccc(-c2cc(C(=O)N(C)CC(=O)Nc3ccccc3Br)c3ccccc3n2)o1	11.3	0.1	-1.8	120.5*	0.8
Cc1cc(-n2c(=O)c(C#N)cc3c(=O)n4cccc(C)c4nc32)no1	-7.0	3.4	-1.1	+	0.4
Cc1ccc(-n2c([S-])c(C(=O)NC(C)c3ccccc3)[n+]3ccccc23)cc1 (stereo not drawn)	4.4	-3.7	-0.3	1.2	-2.1
CC(C)C(C(=O)O)N1C(=O)/C(=C/c2cccn2C)SC1=S (stereo not drawn)	10.5	8.7	3.2	-39.6	x
COCCNC(=O)c1cc2cc3ccc(OC)cc3nc2o1	22.1	-4.9	-3.2	+	-0.9
CCCCN(Cc1cc2cc(OC)ccc2[nH]c1=O)S(=O)(=O)c1ccc(C)cc1	15.8	x	-4.7	5.7	0.1
Cc1ccc([N+](=O)[O-])cc1-c1ccc(/C=N/NC(=O)CN2CCOCC2)o1	40.4*	x	0.9	2.6	x
COc1ccccc1/C=C(\NC(=O)c1ccc(OC)c(OC)c1)C(=O)Nc1ccc([N+](=O)[O-])cc1	35.6*	-3.5	-0.7	0.4	x
Cc1ccsc1C=NNC(=O)c1nnn(-c2nonc2N)c1CN(C)c1ccccc1	x	-3.4	x	x	x
CN(C)CC(=O)N[C@@H]1CC[C@@H](CCNC(=O)C2CCCC2)O[C@H]1CO	x	x	x	x	-1.9
COc1ccc(-c2nc(CCNC(=O)c3ccco3)cs2)cc1OC	-10.1	2.9	-3.2	26.1	9.8
Cc1noc(/C=C/c2ccccn2)c1[N+](=O)[O-]	36.4*	-1.1	-3.0	-3.1	-1.1
COc1ccc(/C=N/NC(=O)C(=O)Nc2ccccn2)cc1OC	42.9*	x	-1.8	-2.2	-0.7
COc1ccc(C2C3=C(CCCC3=O)Nc3n[nH]c(C)c32)cc1OC (stereo not drawn)	7.5	-5.5	-2.1	-1.4	1.3
COc1ccc(C2C=C(c3ccc(C)cc3)Nc3ncnn32)cc1 (stereo not drawn)	3.8	16.2	-5.1	+	1.0
COc1ccc(OC)c(S(=O)(=O)N2CCC3(CC2)OCCN3S(=O)(=O)c2cccs2)c1	6.9	-1.7	10.0*	1.3	-1.5
COc1ccc2ccccc2c1/C=N\NC(=O)c1cccnc1	35.2*	x	0.1	1.9	-1.1
O=C(NNc1cccc([N+](=O)[O-])c1)/C(=C\c1cccnc1)NC(=O)c1ccccc1	44.2*	5.9	-0.2	1.1	2.7
Cc1cccc2[nH]c(-c3ccc(NC(=O)c4ccco4)cc3)nc12	58.3*	0.9	-27.4	-2.3	-2.7
C=CCOc1cccc(C=NNC(=O)CN2CCCCC2)c1	x	10.4	x	x	x
Cc1cccn2c(=O)c3cc(C(=O)NCc4cccnc4)c(=N)n(C(C)C)c3nc12	15.8	-5.0	-1.7	+	x
CSc1ccccc1NC(=O)c1cnc2scc(C)n2c1=O	28.2	12.9	-7.3	-1.5	0.9
Nc1cc(Cl)c2nonc2c1[N+](=O)[O-]	-2.3	40.1*	-16.2	-5.4	x
SMILES	GDH-TPI inh	Mtb hypoxia inh	FadD28 FP inh	FBA Mtb inh	Mtb BioA inh
N#C/C(=C\c1ccc(O)c(O)c1)C(=O)NCCc1ccccc1	11.1	x	11.1*	-15.9	1.0
O=C(NNC(=O)c1ccc([N+](=O)[O-])cc1)c1ccc(NS(=O)(=O)c2cccs2)cc1	5.6	9.3	19.0*	-6.0	-0.2
NC(=S)NN=Cc1ccc(-c2ccc(S(=O)(=O)Nc3ncccn3)cc2)o1	32.6*	7.3	22.8*	20.2	x
COc1ccc2[nH]c3c(=O)n(CCCN4CCOCC4)cnc3c2c1	22.2	5.4	-0.8	157.2*	6.0
O=C(NN1C(=O)/C(=C/C=C/c2ccco2)SC1=S)c1ccncc1	8.6	14.5	30.4*	-13.8	-0.5
O=C(O)c1cc(NN=Nc2cccc([N+](=O)[O-])c2)cc([N+](=O)[O-])c1	24.5	4.0	4.9	-2.3	9.5
Cc1cccn2c(=O)c3cc(C(=O)NCc4ccco4)c(=N)n(C(C)C)c3nc12	3.9	4.4	-1.6	+	3.3
Cc1ccc(-c2ccc(/C=N/NC(N)=S)o2)cc1	24.1	x	-2.7	10.7	0.8
CN1C(=O)C(CC(=O)O)S/C1=N\N=C\c1ccc(O)cc1O (stereo not drawn)	51.9*	x	-0.2	-0.7	-2.1
CCOC(=O)c1sc(NC(=O)c2ccc(C)s2)cc1C	43.0*	18.3	-7.0	5.7	-2.7
COc1ccc(CCN2C(=O)c3ccccc3NC2c2cc(Cl)c(O)c(OC)c2)cc1 (stereo not drawn)	7.8	1.9	-0.9	13.6	-1.4
COc1cc(/C=N/NC(=O)CSCc2ccc([N+](=O)[O-])cc2)cc(OC)c1OC	-2.5	x	-5.1	-9.3	-0.5
c1ccc(-c2ccc(-c3ccncn3)cc2)cc1	-1.5	12.9	-0.2	116.6*	-1.4
CCCCCCn1c(N)c(C(=O)NCCN2CCOCC2)c2nc3ccccc3nc21	-0.9	x	-5.1	49.8*	-0.3
CN1CCc2c(sc(N=Cc3ccco3)c2C(N)=O)C1	x	13.3	x	x	x
O=C(O)C[C@@H]1C[C@H]2c3cc(NS(=O)(=O)c4ccc(F)cc4)ccc3O[C@H]2[C@@H](CO)O1	x	x	x	x	-1.1
CCn1c(=NC(=O)c2ccco2)sc2cccc(F)c21	51.2*	x	-1.9	3.0	-0.7
Nc1nnc(CC(=O)NN=Cc2ccc(-c3ccc(F)cc3)o2)s1	x	7.3	x	x	x
CCNC(=O)[C@H]1[C@H](CO)[C@H]2Cn3c(ccc(-c4ccncc4)c3=O)[C@@H]1N2Cc1ccccc1	x	x	x	x	0.1
CC1CCCC(C)N1C(=C(Cl)Cl)C(=C1SCCS1)[N+](=O)[O-] (stereo not drawn)	7.6	9.3	16.3*	-1.4	x
O=C(O)CCCN1C(=O)/C(=C/c2ccncc2)SC1=S	37.5*	6.9	-3.4	-3.6	-1.2
Cc1c(C)c2ccc(O)c(CN3CCN(C)CC3)c2oc1=O	14.0	-6.1	-1.0	+	-0.1
COc1cc(/C=N\Nc2cc(=O)n(C)c(=O)n2C)ccc1O	18.0	x	2.0	-0.1	x
COc1ccccc1NC(=O)c1c(NC(=O)CCC(=O)O)sc2c1CCCCC2	31.2*	-5.8	-1.0	10.3	0.0
COc1ccccc1N1CCN(C(=O)COc2cc(C)cc3oc(=O)cc(C)c23)CC1	3.5	6.0	-2.4	4.7	-3.2
O=C(NC1CC1)c1ccc2c(c1)N(Cc1ccccc1)CCS2	3.5	9.8	0.8	161.0*	0.7
S=c1[nH]nc(COc2ccccc2)n1N=C/C(Cl)=C/c1ccccc1	x	1.8	x	x	x
CNC[C@@H]1OCCCC[C@H](C)Oc2ccc(NS(=O)(=O)c3ccc(OC)cc3)cc2C(=O)N([C@@H](C)CO)C[C@@H]1C	x	x	x	x	-1.5
CCCCCCSc1ccc(C2N[C@@](Cc3ccccc3)(C(=O)OC)C3C(=O)N(CC)C(=O)C23)cc1 (stereo partly drawn)	x	4.2	x	x	x

Screening results (PubChem BioAssay)
